Experimental findings from PubChem BioAssay (EPA / NIEHS) are described below.

Assay [1] can be described thus: APR_HepG2_StressKinase_1hr: Apredica 1-hour HepG2 Assay for Stress Kinase (AID 2282906). As to conditions: HepG2 stress kinase (phospho-c-Jun) imaging, actives raise or lower the signal. The gist of the method:
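High-content imaging of phospho-c-Jun immunostaining (with Hoechst nuclear identification) after a 1 h exposure of HepG2 cells to 10 concentrations from 0.39 to 200 uM, final DMSO 0.5%. Fitted bidirectionally against DMSO.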

Assay [2] can be described thus: APR_HepG2_NuclearSize_24hr: Apredica 24-hour HepG2 Assay for Nuclear Size (AID 2282907). As to conditions: high-content imaging, actives raise or lower the signal. The gist of the method:
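Read-out: nuclear diameter from Hoechst 33342 (2 ug/mL) imaging of fixed HepG2 cells, 20x, six fields/well. Compounds ran at 0.39–200 uM for 24 hr, 0.5% DMSO final. Gain or loss was fitted bidirectionally relative to the DMSO baseline.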

Assay [3] can be described thus: APR_HepG2_CellLoss_24hr: Apredica 24-hour HepG2 Assay for Cell Loss (AID 2282908).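 As to AC50: fit in both directions so a hit may be cell loss or gain.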 The settings on record: high-content imaging. The gist of the method: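 Read-out: Hoechst 33342-stained nuclei counted by automated fluorescence imaging after formaldehyde fixation and Triton permeabilization. Ten concentrations, 0.39 to 200 uM, duplicate wells, 0.5% DMSO final. Gain or loss of signal fitted relative to DMSO baseline.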

The nature of assay [4]: APR_HepG2_MicrotubuleCSK_24hr: Apredica 24-hour HepG2 Assay for Microtubule CSK Stabilty (AID 2282909). The settings on record: HepG2 microtubule cytoskeleton imaging, actives raise or lower the signal. Summed up:
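Read-out: alpha-tubulin immunofluorescence intensity by automated high-content imaging of fixed HepG2 cells after 24 h compound treatment. Ten concentrations, 0.39 to 200 uM, in duplicate; DMSO 0.5% v/v. Taxol positive control; DMSO-normalized bidirectional curve fitting.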

Assay [5] is described as follows: APR_HepG2_MitoticArrest_24hr: Apredica 24-hour HepG2 Assay for Mitotic Arrest (AID 2282910). As to conditions: high-content imaging, actives raise or lower the signal. The gist of the method: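 Treatment lasted 24 hr in the human HepG2 line at 0.39–200 uM, solvent held at 0.5% DMSO. Fixed cells were stained with Hoechst 33342 and anti-phospho-histone H3, imaged at 20x, and analysed by gain- or loss-of-signal fitting against DMSO.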

Assay [6] can be described thus: APR_HepG2_MitoMembPot_24hr: Apredica 24-hour HepG2 Assay for Mitochondrial Membrane Potential (AID 2282911). The settings on record: imaging, actives raise or lower the signal. The gist of the method: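 Cells are dosed for 24 hr across 0.39 to 200 uM with solvent held at 0.5% DMSO. They are then stained with 250 nM MitoTracker Red CMXRos for 30 min, fixed in 3.7% formaldehyde and imaged.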

A short description of assay [7]: APR_HepG2_CellCycleArrest_72hr: Apredica 72-hour HepG2 Assay for Cell Cycle Arrest (AID 2282914). As to conditions: high-content imaging, actives raise or lower the signal. Summed up: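 Read-out is Hoechst-stained nuclear DNA content measured by automated fluorescence imaging (20x, six images per well), fitted in both directions relative to DMSO. Human HepG2 liver cells received 0.39–200 uM compound for 72 hr at 0.5% v/v DMSO.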

Assay [8] can be described thus: APR_HepG2_CellLoss_72hr: Apredica 72-hour HepG2 Assay for Cell Loss (AID 2282915). The settings on record: high-content imaging. The gist of the method: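 HepG2 cells were exposed for 72 hr to compounds at 0.39–200 uM (ten concentrations, duplicate) in 0.5% v/v final DMSO. Nuclei were stained with Hoechst 33342 after 3.7% formaldehyde fixation, imaged at 20x, and counted; fits bidirectional versus DMSO.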

Assay [9] is described as follows: APR_HepG2_P-H2AX_72hr: Apredica 72-hour HepG2 Assay for H2AX Phosphorylation (AID 2282916).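 Also: phospho-histone H2A.x immunostain intensity per cell marking DNA damage.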 As to conditions: imaging, actives raise or lower the signal. Summed up:
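Readout: phospho-H2A.x immunofluorescence (FITC secondary) plus Hoechst nuclear stain, high-content imaging at 20x, six fields/well. HepG2, 72 hr compound exposure, 0.39–200 uM, final DMSO 0.5% v/v. Gain or loss fitted relative to DMSO baseline.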

A short description of assay [10]: APR_HepG2_MitoMembPot_72hr: Apredica 72-hour HepG2 Assay for Mitochondrial Membrane Potential (AID 2282917). The settings on record: imaging, actives raise or lower the signal. The gist of the method: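 HepG2 cells exposed 72 h to compounds at 0.39–200 uM (0.5% v/v DMSO, duplicates); MitoTracker Red CMXRos 250 nM loaded 30 min before 3.7% formaldehyde fixation, imaged by HCS fluorescence. Bidirectional fit versus DMSO.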

A short description of assay [11]: APR_HepG2_MitoticArrest_72hr: Apredica 72-hour HepG2 Assay for Mitotic Arrest (AID 2282918). The settings on record: high-content imaging, actives raise or lower the signal. Summed up: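 Read-out is phospho-histone H3 immunofluorescence with Hoechst nuclear segmentation, imaged at 20x. Human HepG2 liver cells received ten concentrations (0.39–200 uM, final DMSO 0.5% v/v) for 72 hr before fixation. Gain or loss of signal was fitted relative to DMSO.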

Assay [12] in a line: APR_HepG2_MicrotubuleCSK_72hr: Apredica 72-hour HepG2 Assay for Microtubule CSK Stabilty (AID 2282919). The settings on record: HepG2 microtubule cytoskeleton, high-content imaging, actives raise or lower the signal. Summed up:
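Ten-point dosing (0.39–200 uM, 0.5% DMSO) of HepG2 for 72 hr, with taxol as the cytoskeletal positive control. The cells were formaldehyde-fixed and then stained with alpha-tubulin/Cy5 and Hoechst. Imaging at 20x used a −2 um Z offset for tubulin.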

Assay [13] can be described thus: APR_HepG2_P-H2AX_24hr: Apredica 24-hour HepG2 Assay for H2AX Phosphorylation (AID 2282920). As to conditions: high-content imaging, actives raise or lower the signal. The gist of the method: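 HepG2, 24 hr, cpd 0.39–200 uM (10 conc, duplicate), DMSO 0.5% v/v final. Fix 3.7% formaldehyde, Triton X-100 permeabilize, anti-phospho-H2A.x 1:200 + Hoechst 2 ug/mL. Imaged, bidirectional fit vs DMSO.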

The nature of assay [14]: APR_HepG2_StressKinase_72hr: Apredica 72-hour HepG2 Assay for Stress Kinase (AID 2282921). As to conditions: HepG2 stress kinase (phospho-c-Jun) imaging, actives raise or lower the signal. The gist of the method:
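Phospho-c-Jun immunofluorescence measured by high-content imaging at 20x, six fields per well; bidirectional curve fitting against DMSO as baseline. Dosing: 0.39–200 uM, 72 h, 0.5% DMSO final.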

Assay [15] in a line: APR_HepG2_MitoMass_72hr: Apredica 72-hour HepG2 Assay for Mitochondrial Mass (AID 2282924).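 Also: MitoTracker Red CMXRos stain intensity per cell imaged as mitochondrial mass.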 The settings on record: high-content imaging, actives raise or lower the signal. The gist of the method:
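Steps: treat HepG2 72 hr (0.39–200 uM, duplicate wells); load MitoTracker Red CMXRos, 250 nM, 30 min; fix with 3.7% formaldehyde, permeabilise with 0.5% Triton X-100; capture images, nuclei via Hoechst 33342; fit bidirectionally against DMSO.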

A short description of assay [16]: APR_HepG2_NuclearSize_72hr: Apredica 72-hour HepG2 Assay for Nuclear Size (AID 2282925). The settings on record: high-content imaging, actives raise or lower the signal. Summed up:
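Compounds (0.39–200 uM, final DMSO 0.5%) were applied to HepG2 for 72 hr. Cells were then formaldehyde-fixed, permeabilized and labelled with Hoechst 33342. Nuclear diameter was quantified from six images per well.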

Assay [17] is described as follows: APR_HepG2_p53Act_24hr: Apredica 24-hour HepG2 Assay for p53 Activation (AID 2282913).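 Also: p53 protein immunofluorescence averaged per cell in HepG2 with Hoechst nuclei.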 As to conditions: high-content imaging, actives raise or lower the signal. Summed up: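 Human HepG2 liver cells; 24 hr cpd treatment, 0.39–200 uM, 0.5% DMSO final. Fixed in 3.7% formaldehyde, permeabilized with 0.5% Triton X-100, stained with anti-p53/Cy5 plus Hoechst 33342. Six images per well at 20x; gain or loss vs DMSO.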

Assay [18] in a line: APR_HepG2_p53Act_72hr: Apredica 72-hour HepG2 Assay for p53 Activation (AID 2282923).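 Also: average cellular p53 protein immunofluorescence intensity in HepG2 cells.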 The settings on record: high-content imaging, actives raise or lower the signal. The gist of the method: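 Readout: p53 immunofluorescence quantified by automated high-content imaging at 20x, six fields per well, nuclei located via Hoechst. Dosing ran 72 hr over ten concentrations from 0.39 to 200 uM; bidirectional curve fitting against DMSO baseline.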

A short description of assay [19]: APR_HepG2_MitoMass_24hr: Apredica 24-hour HepG2 Assay for Mitochondrial Mass (AID 2282912). The settings on record: high-content imaging, actives raise or lower the signal. Summed up:
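HepG2, 24 hr dosing, 10 concentrations 0.39–200 uM in duplicate, DMSO 0.5% final. MitoTracker Red CMXRos 250 nM, 30 min pre-fix; 3.7% formaldehyde fix. Imaging-based fluorescence intensity; gain/loss fit vs DMSO baseline.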

A short description of assay [20]: APR_HepG2_StressKinase_24hr: Apredica 24-hour HepG2 Assay for Stress Kinase (AID 2282922). The settings on record: HepG2 stress kinase (phospho-c-Jun) imaging, actives raise or lower the signal. The gist of the method: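 After 24 hr compound treatment (up to 200 uM, final DMSO 0.5% v/v), HepG2 cells are fixed and multiplex-labeled; phospho-c-Jun intensity is captured by high-content fluorescence imaging and analyzed relative to DMSO.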

Activity calls are given as the source filed them. The calls were made as follows: active = hit-call score of the fitted dose curve at least 0.9, where 1 is the maximum; inactive = score below 0.9.

For the compound `CCCSP(=O)(OCC)SCCC`, the outcome in assay [1], in assay [2], in assay [3], in [4], in assay [5] and in [6] was inactive. Besides, the outcome in [7], in assay [8], in [9], in [10], in assay [11] and in assay [12] was inactive. The outcome in assay [13], in assay [14], in assay [15] and in assay [16] was inactive.

Broadly, the AC50 is the concentration at which the activity in the assay is half-maximal. `CC[C@H](C)[C@H]1O[C@]2(C=C[C@@H]1C)C[C@@H]1C[C@@H](C/C=C(\C)[C@@H](O[C@H]3C[C@H](OC)[C@@H](O[C@H]4C[C@H](OC)[C@@H](NC)[C@H](C)O4)[C@H](C)O3)[C@@H](C)/C=C/C=C3\CO[C@@H]4[C@H](O)C(C)=C[C@@H](C(=O)O1)[C@]34O)O2`: the concentration at half-maximal activity (AC50) is 17.6 µM (active) in assay [1]; 2.55 µM (active) in [3]; 12.6 µM (active) in [4]; 12.7 µM (active) in assay [5]; 160 nM (active) in [10]. For the same compound, the compound was classed as inactive in [2], in [6], in [17], in assay [7], in assay [8] and in assay [9]. For the same compound, the compound was called inactive in [11], in [12], in assay [13], in [14], in assay [18] and in assay [15]. For the same compound, in assay [16], the result was inactive.

Regarding `CCc1cccc(C)c1N(C(=O)CCl)C(C)COC` (stereo unspecified), the result in [1], in [2], in assay [3], in [4], in [5] and in assay [6] was inactive. Also, the call in assay [19], in assay [17], in [7], in [10], in [13] and in [14] was inactive. Moreover, the compound was called inactive in [20], in assay [18], in assay [15] and in [16]. In addition, the AC50 is 106 µM (active) in assay [8], 87.6 µM (active) in [9], 82.6 µM (active) in [11] and 62.4 µM (active) in [12].

Consider `CN(C)[C@@H]1C(=O)C(C(N)=O)=C(O)[C@@]2(O)C(=O)C3=C(O)c4c(O)cccc4[C@@](C)(O)[C@H]3[C@H](O)[C@@H]12`, for which the result in [1], in [2], in [3], in [4], in [5] and in assay [6] was inactive. Besides, the outcome in [7], in assay [8], in [9], in assay [10], in [11] and in assay [12] was inactive. Besides, the compound was called inactive in assay [13], in assay [14], in assay [15] and in [16].

In the case of `CC(Oc1cccc(Cl)c1)C(=O)O` (stereo unspecified), the result in [2], in assay [3], in assay [4], in assay [5], in assay [6] and in assay [19] was inactive. The compound was called inactive in [17], in assay [7], in assay [8], in [9], in assay [10] and in assay [11]. Moreover, the compound was classed as inactive in assay [12], in assay [13], in assay [14], in [20], in [18] and in assay [15]. Moreover, in assay [16], the result was inactive.

Turning to `CCCOCC(=Nc1ccc(Cl)cc1C(F)(F)F)n1ccnc1`, the compound was classed as inactive in [1], in assay [2], in [3], in assay [4], in assay [5] and in [6]. Also, the compound was called inactive in [19], in assay [17], in assay [7], in [9], in assay [10] and in [11]. Moreover, the result in assay [12], in assay [13], in [14], in assay [18], in assay [15] and in [16] was inactive. Further, the AC50 in assay [8] is 100 µM (active).

Take `FC(F)C(F)(F)OCC(Cn1cncn1)c1ccc(Cl)cc1Cl` (stereo unspecified): the result in [1], in assay [2], in assay [5], in assay [6], in assay [17] and in assay [10] was inactive. The call in assay [13], in assay [14], in assay [15] and in [16] was inactive. The AC50 in assay [3] was 48.7 µM (active); in assay [4] it was 103 µM (active); in [7], 75.8 µM (active); in assay [8] it was 99.9 µM (active); in [9], 105 µM (active); in assay [11] it was 100 µM (active). The values for the AC50 in assay [12] and in [18] were 84.6 µM (active) and 116 µM (active), respectively.
